Measured values published in PubChem BioAssay (Tox21).
Results filed as inconclusive are left out. Active and inactive are the calls of the source. Unless noted, calls come from the whole dose curve; as a rule, active = well fitted curve in the direction sought with a large enough effect in the repeat runs; inconclusive = weak or mixed curves; inactive = no such curve, though single readings can be large; an effect the other way counts as inactive or inconclusive.

Experiments:
[1] = qHTS assay to identify small molecule agonists of the hypoxia (HIF-1) signaling pathway - cell viability counter screen (AID 1224844; calls by dose curve; note: nearly all actives have a fitted effect of over 50% in size)
Summary of the method: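 Cells (HRE-bla ME-180, 2,000 per well) sat 5 hrs at 37C, got compound for 17 hrs, were read for CCF4-AM FRET, and were finally lysed with CellTiter-Glo for a 30 min room-temperature luminescence read.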

[2] = qHTS assay to identify small molecule agonists of H2AX (AID 1224845; active = well fitted activation curve with a large enough effect in the signal ratio in the repeat runs, not every such curve was filed as active; the % refers to the signal ratio)
Summary of the method: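 Wild-type CHO-K1 cells plated overnight, then exposed 3 hr at 37C to compounds at 15 concentrations (0.76% DMSO). Lysed, then HTRF anti-pH2AX(S139)-cryptate/anti-H2AX-d2 detection after 24 hr at room temperature; emissions 665 and 620 nm.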

[3] = A CellTox Green Cytotoxicity Assay to monitor cytotoxicity in HEK293 cells - 0 hour (AID 1224869); note: nearly all actives have a fitted effect of over 50% in size; note: potency is the fitted concentration of half-maximal effect
Summary of the method: (§1)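 Fluorescence intensity, read at 0, 8, 16, 24, 32 and 40 h of compound treatment, reflected dye binding to DNA of dead HEK293 cells; compounds (23 nL, DMSO) were added 5 h after plating cells with reagent.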

[4] = qHTS RealTime-Glo MT Cell Viability Assay in HepG2 cells - 40 hour (AID 1224870); note: nearly all actives have a fitted effect of over 50% in size
Summary of the method: (§2)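 HepG2 cells mixed with RealTime-Glo MT reagents (NanoLuc plus cell-permeant prosubstrate) were seeded at 600 cells/well, incubated 5 h at 37 C/5% CO2, then pinned with compounds in DMSO; nonlytic luminescence tracked viability during 40 h treatment.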

[5] = qHTS RealTime-Glo MT Cell Viability Assay in HEK293 cells - 16 hour (AID 1224872); note: top concentration of the series differs between compounds; nearly all actives have a fitted effect of over 50% in size
Summary of the method: (§3)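 HEK293 cells were seeded at 600 cells/well together with NanoLuc luciferase and cell-permeant prosubstrate, preincubated 5 h at 37 C/5% CO2, then given compound in DMSO by pintool. Luminescence from viable-cell prosubstrate reduction was read repeatedly over 40 h.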

[6] = qHTS RealTime-Glo MT Cell Viability Assay in HepG2 cells - 8 hour (AID 1224873); note: nearly all actives have a fitted effect of over 55% in size
Summary of the method: as §2

[7] = qHTS RealTime-Glo MT Cell Viability Assay in HEK293 cells - 40 hour (AID 1224874); details: RealTime-Glo luminescence; max response: stronger effect = lower value; note: nearly all actives have a fitted effect of over 50% in size; note: potency is the fitted concentration of half-maximal effect
Summary of the method: (§4)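 Viable HEK293 cells reduce a cell-permeant prosubstrate; the product diffuses out and is consumed by NanoLuc in the medium to give light. Compounds went in after a 5 h incubation and plates were read over the treatment course.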

[8] = A CellTox Green Cytotoxicity Assay to monitor cytotoxicity in HEK293 cells - 24 hour (AID 1224875); note: nearly all actives have a fitted effect of over 45% in size; note: potency is the fitted concentration of half-maximal effect
Summary of the method: as §1

[9] = A CellTox Green Cytotoxicity Assay to monitor cytotoxicity in HepG2 cells - 16 hour (AID 1224876); note: nearly all actives have a fitted effect of over 45% in size; note: potency is the fitted concentration of half-maximal effect
Summary of the method: (§5)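 Using 1536-well format, dye-containing HepG2 suspension was seeded, allowed 5 h at 37 C/5% CO2, dosed by pintool with compounds, positive and negative controls, and imaged for fluorescence across 40 h.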

[10] = qHTS RealTime-Glo MT Cell Viability Assay in HepG2 cells - 32 hour (AID 1224877); note: nearly all actives have a fitted effect of over 55% in size
Summary of the method: (§6)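 HepG2 cells were seeded at 600 cells/well together with NanoLuc luciferase and a cell-permeant prosubstrate, preincubated 5 h at 37 C/5% CO2, then pin-dosed with compounds in DMSO. Nonlytic luminescence from viable cells was read at each time point.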

[11] = A CellTox Green Cytotoxicity Assay to monitor cytotoxicity in HepG2 cells - 24 hour (AID 1224878); note: nearly all actives have a fitted effect of over 45% in size; note: potency is the fitted concentration of half-maximal effect
Summary of the method: as §5

[12] = A CellTox Green Cytotoxicity Assay to monitor cytotoxicity in HepG2 cells - 40 hour (AID 1224879); note: nearly all actives have a fitted effect of over 40% in size; note: potency is the fitted concentration of half-maximal effect
Summary of the method: as §5

[13] = qHTS RealTime-Glo MT Cell Viability Assay in HEK293 cells - 0 hour (AID 1224880); note: nearly all actives have a fitted effect of over 45% in size; note: potency is the fitted concentration of half-maximal effect
Summary of the method: as §4

[14] = qHTS assay to identify small molecule antagonists of the estrogen related receptor (ERR) signaling pathway from Tox21 library (AID 1224848); note: nearly all actives have a fitted effect of over 50% in size; note: potency is the fitted concentration of half-maximal effect
Summary of the method: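 Screening used an ERR reporter line supplied by NTP, exposed for 18 h at 37 C to library compounds delivered in DMSO. Signal was luciferase luminescence developed with ONE-Glo at room temperature for 30 min.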

[15] = qHTS assay to identify small molecule agonists of the estrogen related receptor (ERR) signaling pathway from Tox21 library (AID 1224849; calls by dose curve; note: nearly all actives have a fitted effect of over 15% in size); details: ERR reporter cell line, ONE-Glo luciferase, 18 h; at 92.4 µM (top of the series) unless noted
Summary of the method: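 Screening used an NTP-provided ERR luciferase cell line. Compounds in DMSO were added 6 h after seeding and left 18 h at 37 C before a 30 min ONE-Glo step and luminescence reading.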

[16] = qHTS RealTime-Glo MT Cell Viability Assay in HepG2 cells - 24 hour (AID 1224867); note: nearly all actives have a fitted effect of over 50% in size
Summary of the method: as §6

[17] = A CellTox Green Cytotoxicity Assay to monitor cytotoxicity in HEK293 cells - 40 hour (AID 1224871); note: nearly all actives have a fitted effect of over 45% in size; note: potency is the fitted concentration of half-maximal effect
Summary of the method: as §1

[18] = qHTS assay to identify small molecule agonists of the hypoxia (HIF-1) signaling pathway (AID 1224846; active = well fitted activation curve with a large enough effect in the signal ratio in the repeat runs, not every such curve was filed as active; the % refers to the signal ratio)
Summary of the method: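 A low-serum medium (0.5% dialyzed FBS) holding 2,000 HRE-bla ME-180 cells per well is preincubated for 5 hrs, dosed with compounds by pintool, and kept a further 17 hrs at 37C, 5% CO2 before CCF4-AM FRET detection of beta-lactamase.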

[19] = qHTS RealTime-Glo MT Cell Viability Assay in HEK293 cells - 32 hour (AID 1224868); note: nearly all actives have a fitted effect of over 50% in size; note: potency is the fitted concentration of half-maximal effect
Summary of the method: as §3

[20] = qHTS assay to identify small molecule agonists of H2AX - cell viability counter screen (AID 1224847; calls by dose curve; note: top concentration of the series differs between compounds; nearly all actives have a fitted effect of over 30% in size)
Summary of the method: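 For this counter screen, overnight-attached CHO-K1 cells received test compounds (15 concentrations, 0.76% DMSO final); 3 hr later at 37C, CellTiter-Glo reagent was added and luminescence recorded after 30 min at room temperature.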
% is set by controls: 0 for no effect and ±100 for the full control effect.

C#CCN(C)CCCOc1ccc(Cl)cc1Cl
inactive: Potency [1] | Potency [2] | Potency [3] | Potency [4] | Potency [5] | Potency [6] | max response [7] -21.6% | Potency [8] | Potency [9] | Potency [10] | Potency [11] | Potency [13]
active: Potency [12] 6.01 µM

O=C(O)c1ccc(-n2nc(-c3ccccc3O)nc2-c2ccccc2O)cc1
inactive: Potency [1] | activity change, positive = activation [15] -48.9% [at 42.5 µM] | Potency [16] | Potency [4] | Potency [17] | Potency [5] | Potency [6] | Potency [8] | Potency [9] | Potency [10] | Potency [11] | Potency [12] | Potency [13]
active: Potency [14] 21.1 µM

N=c1ccn2c(n1)O[C@H]1[C@H](O)[C@@H](CO)O[C@H]12
active: Potency [12] 54.9 µM
inactive: Potency [1] | Potency [18] | Potency [14] | activity change, positive = activation [15] -6.33% | Potency [19] | Potency [3] | Potency [4] | Potency [17] | Potency [6] | max response [7] 22.1% | Potency [8] | Potency [10] | Potency [13]

COc1cc2nc(N3CCN(C(=O)C4COc5ccccc5O4)CC3)nc(N)c2cc1OC (configuration not stated)
inactive: Potency [1] | Potency [2] | Potency [16] | Potency [3] | Potency [4] | Potency [17] | Potency [6] | Potency [8] | Potency [9]
active: Potency [19] 21.3 µM | Potency [7] 23.9 µM | Potency [11] 23.9 µM | Potency [12] 23.9 µM | Potency [13] 19 µM

CC(C)CC(=O)C1C(=O)c2ccccc2C1=O
active: Potency [14] 30.6 µM
inactive: Potency [1] | Potency [18] | activity change, positive = activation [15] -53.7% | Potency [16] | Potency [4] | Potency [17] | Potency [5] | Potency [6] | max response [7] 0.634% | Potency [8] | Potency [9] | Potency [11] | Potency [12] | Potency [13]

Cn1c(=O)cc(Oc2ccc(F)cc2F)c2cnc(NCC(C)(C)O)nc21
inactive: Potency [1] | Potency [18] | activity change, positive = activation [15] -55.2% | Potency [16] | Potency [3] | Potency [4] | Potency [17] | Potency [6] | Potency [8] | Potency [9] | Potency [10] | Potency [11] | Potency [12] | Potency [13]
active: Potency [14] 30.6 µM

COc1cc(Cl)c(OC)cc1N
inactive: Potency [1] | Potency [20] | Potency [16] | Potency [19] | Potency [4] | Potency [17] | Potency [5] | Potency [6] | Potency [8] | Potency [9] | Potency [10] | Potency [11] | Potency [12] | Potency [13]

COS(=O)(=O)C(F)(F)F
inactive: Potency [1] | Potency [18] | Potency [20] | Potency [16] | Potency [19] | Potency [3] | Potency [4] | Potency [5] | Potency [6] | max response [7] 11.7% | Potency [8] | Potency [9] | Potency [11] | Potency [12] | Potency [13]

Cc1oc(-c2ccccc2)nc1CCOc1cccc2c1ccn2CCC(=O)O
inactive: Potency [1] | Potency [18] | Potency [19] | Potency [3] | Potency [4] | Potency [5] | Potency [6] | max response [7] -19% | Potency [8] | Potency [9] | Potency [12] | Potency [13]

CNC(=O)CN(CCN(CCN(CC(=O)[O-])CC(=O)NC)CC(=O)[O-])CC(=O)[O-].O.[Gd+3]
inactive: Potency [2] | Potency [18] | Potency [20] | Potency [16] | Potency [19] | Potency [3] | Potency [4] | Potency [5] | max response [7] 2.96% | Potency [8] | Potency [9] | Potency [10] | Potency [11] | Potency [12] | Potency [13]

C=CCOC(=O)CCC1CCCCC1
inactive: Potency [2] | Potency [18] | Potency [14] | activity change, positive = activation [15] -4.2% | Potency [16] | Potency [19] | Potency [3] | Potency [4] | Potency [17] | Potency [5] | Potency [6] | max response [7] 4.81% | Potency [8] | Potency [9] | Potency [10] | Potency [11] | Potency [12] | Potency [13]

CCCCC(=O)OCC(=O)[C@H]1[C@H](C)C[C@H]2[C@@H]3C[C@H](F)C4=CC(=O)C=C[C@]4(C)[C@@]3(F)[C@@H](O)C[C@@]21C
inactive: Potency [2] | Potency [18] | Potency [16] | Potency [19] | Potency [3] | Potency [4] | Potency [17] | Potency [5] | Potency [6] | max response [7] -15.1% | Potency [8] | Potency [9] | Potency [11] | Potency [12]
active: Potency [13] 4.77 µM

O=C(Nc1ccc(S(=O)(=O)N2CCOCC2)cc1)c1cc(Cl)ccc1NS(=O)(=O)c1ccc(Cl)s1
active: Potency [3] 19 µM | Potency [17] 21.3 µM | Potency [8] 23.9 µM | Potency [9] 26.8 µM | Potency [13] 10.7 µM
inactive: Potency [2] | Potency [18] | Potency [20] | Potency [14] | activity change, positive = activation [15] -2.07% [at 42.5 µM] | Potency [4] | Potency [5] | max response [7] -14.7%

CCc1cc(C2=C(C(=O)O)N(c3ccccc3C(F)(F)F)S(=O)(=O)c3ccccc32)cc2c1OCO2
active: Potency [14] 24.1 µM | Potency [13] 43.1 µM
inactive: Potency [2] | Potency [18] | Potency [20] | activity change, positive = activation [15] -39.9% | Potency [16] | Potency [3] | Potency [4] | Potency [17] | Potency [5] | Potency [6] | max response [7] -24.9% | Potency [8] | Potency [9] | Potency [10] | Potency [11] | Potency [12]

CCCCC1=NC2(CCCC2)C(=O)N1Cc1ccc(-c2ccccc2-c2nn[nH]n2)cc1
inactive: Potency [2] | Potency [18] | Potency [19] | Potency [4] | Potency [17] | Potency [5] | Potency [6] | max response [7] -1.18% | Potency [8] | Potency [11] | Potency [12] | Potency [13]
